Measurements reported in PubChem BioAssay (NCATS).
Records with an inconclusive call do not appear. The source made the active and inactive calls. Calls come from the whole dose curve; as a rule, active = well fitted curve in the direction sought with a large enough effect; inconclusive = small, poorly fitted or top-dose-only effect, or another doubt; inactive = no such curve, though single readings can be large; an effect the other way counts as inactive or inconclusive.

Legend:
Hek293T = experiment: Primary qHTS to identify gynecologic anti-cancer compounds using libraries of approved drugs and bioactive compounds (AID 1345084); settings: Gynecologic cancer cell panel viability, ATPlite luminescence, 48 h, control line for the selectivity index; series mostly up to 57.5 µM; note: nearly all actives have a fitted effect of over 55% in size
Outline: (§1)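 Luminescence from the ATPlite ATP-monitoring reagent indicates viable cell number; lower signal means cytotoxicity. Cells received compound 16 h after seeding and were exposed for 48 h across five concentrations.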

JEG-3 = experiment: as above; settings: Gynecologic cancer cell panel viability, ATPlite luminescence, 48 h; series mostly up to 57.5 µM
Outline: as §1

OV90 = experiment: as above; settings: Gynecologic cancer cell panel viability, ATPlite luminescence, 48 h; series mostly up to 57.5 µM
Outline: as §1

PA-1 = experiment: as above; settings: Gynecologic cancer cell panel viability, ATPlite luminescence, 48 h; series mostly up to 57.5 µM
Outline: as §1

Tov-21-G = experiment: as above; settings: Gynecologic cancer cell panel viability, ATPlite luminescence, 48 h; series mostly up to 57.5 µM
Outline: as §1

Tov112D = experiment: as above; settings: Gynecologic cancer cell panel viability, ATPlite luminescence, 48 h; series mostly up to 57.5 µM
Outline: as §1

SKOV3 = experiment: as above; settings: Gynecologic cancer cell panel viability, ATPlite luminescence, 48 h; series mostly up to 57.5 µM
Outline: as §1

[1] = Drug repurposing screens with cells derived from glioblastoma tumor samples (AID 1345199); settings: GBM patient neurospheres viability, ATP luminescence, 48 h; note: nearly all actives have a fitted effect of over 40% in size
Outline: (§2)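 Primary testing used CD133+ neurospheres from four GBM patients, seven concentrations, 48 h exposure and ATP-based viability; confirmation added three slower-growing patient lines.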

astro = experiment: as above; settings: viability, ATP luminescence, 48 h; series mostly up to 45.9 µM
Outline: as §2
% is set by controls: 0 for no effect and ±100 for the full control effect.

C=C1CCC2C(C)(C)CC(=O)CC2(C)C1CCC(C)CCOC(C)=O (stereo not given)
inactive: Potency (Hek293T) | Potency (JEG-3) | Potency (OV90) | Potency (PA-1) | Potency (Tov-21-G) | Potency (Tov112D)

Cc1coc2c1CC1OC1(C)CCC1OC1(C)C2 (stereo not given)
inactive: Potency (Hek293T) | Potency (JEG-3) | Potency (OV90) | Potency (PA-1) | Potency (Tov-21-G) | Potency (Tov112D)

O=C1N(CC2CCCCN2)CCN1c1ccccc1 (stereo not given)
inactive: Potency (Hek293T) | Potency (JEG-3) | Potency (OV90) | Potency (PA-1) | Potency (Tov-21-G) | Potency (Tov112D)

CC(C)=CCC/C(C)=C/CC/C(C)=C/CC[C@]1(C)CCc2cc(O)cc(C)c2O1
inactive: Potency (Hek293T) | Potency (JEG-3) | Potency (OV90) | Potency (PA-1) | Potency (Tov-21-G) | Potency (Tov112D)

COC(=O)C1=COC(O[C@@H]2O[C@H](CO)[C@@H](O)[C@H](O)[C@H]2O)/C(=C\COC(=O)c2ccc(OC3OC(CO)C(O)C(O)C3O)c(OC)c2)C1CC(=O)OCCc1ccc(O)cc1 (stereo not given in full)
inactive: activity change, negative = cytotoxicity (Hek293T) 17.6% [at 11.6 µM] | activity change, negative = cytotoxicity (JEG-3) 2.03% [at 11.6 µM] | activity change, negative = cytotoxicity (OV90) 1.39% [at 11.6 µM] | activity change, negative = cytotoxicity (PA-1) -0.972% [at 11.6 µM] | activity change, negative = cytotoxicity (Tov-21-G) 2.92% [at 11.6 µM] | activity change, negative = cytotoxicity (Tov112D) 6.58% [at 11.6 µM]

CCOC(=O)[C@H]1O[C@@H]1C(=O)N[C@@H](CC(C)C)C(=O)NCCC(C)C
inactive: Potency (Hek293T) | Potency (JEG-3) | Potency (OV90) | Potency (PA-1) | Potency (Tov-21-G) | Potency (Tov112D)

CC1(C)CC[C@]2(C(=O)O)CC[C@]3(C)C(=CCC4[C@@]5(C)CCC(O[C@@H]6OC[C@H](O)[C@H](O)[C@H]6O[C@@H]6O[C@H](CO)[C@@H](O)[C@H](O)[C@H]6O)[C@@](C)(CO)C5CC[C@]43C)[C@@H]2C1 (stereo not given in full)
inactive: Potency (Hek293T) | Potency (JEG-3) | Potency (OV90) | Potency (SKOV3) | Potency (Tov-21-G) | Potency (Tov112D)

C[C@@H](Nc1cc(NS(=O)(=O)N2CCC2)nc(SCc2cccc(F)c2F)n1)[C@@H](O)CO
inactive: Potency (Hek293T) | Potency (JEG-3) | Potency (OV90) | Potency (PA-1) | Potency (Tov-21-G) | Potency (Tov112D)

CCCCS(=O)(=O)Nc1ncnc(OCCOc2ncc(Br)cn2)c1-c1ccc(Br)cc1
inactive: Potency (Hek293T) | Potency (JEG-3) | Potency (OV90) | Potency (PA-1) | Potency (Tov-21-G) | Potency (Tov112D)

CNc1nc(Nc2cnn([C@H]3CCN(C4COC4)C[C@@H]3F)c2Cl)ncc1C(F)(F)F
inactive: Potency (Hek293T) | Potency (JEG-3) | Potency (OV90) | Potency (SKOV3) | Potency (Tov-21-G) | Potency (Tov112D)

OC[C@H]1O[C@@H](n2cnc3c2NC=NC[C@H]3O)C[C@@H]1O
inactive: Potency (Hek293T) | Potency (JEG-3) | Potency (OV90) | Potency (PA-1) | Potency (Tov-21-G) | Potency (Tov112D) | activity, negative = cell killing ([1]; at 45.9 µM (top of the series), tumour line B) 2.62% | activity, negative = cell killing ([1]; at 45.9 µM (top of the series), tumour line D) -21% | activity, negative = cell killing ([1]; at 46 µM (top of the series), tumour line A) -9.89% | activity, negative = cell killing ([1]; at 46.1 µM (top of the series), tumour line C) 8.32% | Potency (astro)

CC(=O)NCCCCn1c2c(c3ccccc31)C(=O)NCC2
inactive: Potency (Hek293T) | Potency (JEG-3) | Potency (OV90) | Potency (PA-1) | Potency (Tov-21-G) | Potency (Tov112D)

CCCOc1ccn2c(C(C)=O)cc(-c3ccccc3S(C)(=O)=O)c2c1
inactive: Potency (Hek293T) | Potency (JEG-3) | Potency (OV90) | Potency (PA-1) | Potency (Tov-21-G) | Potency (Tov112D)

C[C@@H]1O[C@@H](OC[C@H]2O[C@@H](OCC3CCC4CC3C4(C)C)[C@H](O)[C@@H](O)[C@@H]2O)[C@H](O)[C@H](O)[C@H]1O (stereo not given in full)
inactive: Potency (Hek293T) | Potency (JEG-3) | Potency (OV90) | Potency (PA-1) | Potency (Tov-21-G) | Potency (Tov112D)

CC(C)C(=O)O[C@@H]1[C@@H](O)[C@@H](O[C@H]2O[C@H](CO)[C@@H](O)[C@H](O)[C@H]2O)O[C@H](CO)[C@H]1O
inactive: Potency (Hek293T) | Potency (JEG-3) | Potency (OV90) | Potency (PA-1) | Potency (Tov-21-G) | Potency (Tov112D)

CC1(C)OC(=O)C(OCC2CC2)=C1c1ccc(S(C)(=O)=O)cc1
inactive: Potency (Hek293T) | Potency (JEG-3) | Potency (OV90) | Potency (PA-1) | Potency (Tov-21-G) | Potency (Tov112D)

O=C(O)C[C@H]1CCC(=O)[C@@H]1C/C=C\CCOC1OC(CO)C(O)C(O)C1O (stereo not given in full)
inactive: Potency (Hek293T) | Potency (JEG-3) | Potency (OV90) | Potency (PA-1) | Potency (Tov-21-G) | Potency (Tov112D)

O=C1[C@H](O[C@@H]2O[C@H](CO)[C@@H](O)[C@H](O)[C@H]2O)Oc2ccccc2N1O
inactive: Potency (Hek293T) | Potency (JEG-3) | Potency (OV90) | Potency (PA-1) | Potency (Tov-21-G) | Potency (Tov112D)

CC1CCC2(C(=O)OC3OC(COC4OC(CO)C(O)C(O)C4O)C(O)C(O)C3O)CCC3(C)C(=CCC4C5(C)CCC(O)C(C)(C(=O)O)C5CCC43C)C2C1(C)O (stereo not given)
inactive: activity change, negative = cytotoxicity (Hek293T) 2.24% [at 11.6 µM] | activity change, negative = cytotoxicity (JEG-3) 10.5% [at 11.6 µM] | activity change, negative = cytotoxicity (OV90) 27% [at 11.6 µM] | activity change, negative = cytotoxicity (PA-1) -0.862% [at 11.6 µM] | activity change, negative = cytotoxicity (Tov-21-G) 6.67% [at 11.6 µM] | activity change, negative = cytotoxicity (Tov112D) -8.14% [at 11.6 µM]

C=C(C(=O)O)[C@@H]1CC=C2CCC[C@H](C)[C@@]2(C)C1
inactive: Potency (Hek293T) | Potency (JEG-3) | Potency (OV90) | Potency (PA-1) | Potency (Tov-21-G) | Potency (Tov112D)
